Here are results for 40 compounds from PubChem BioAssay (EPA / NIEHS).

The source made the active and inactive calls. How the source made its calls: active means hit-call score of the fitted dose curve at least 0.9, where 1 is the maximum; inactive means score below 0.9.

Read-out in this assay: cysteine-aspartic acid protease (CASP8), CASP8 (gene 841)
The assay can be described thus: LTEA_HepaRG_CASP8: Life Technologies and Expression Analysis (LTEA) Assay for cysteine-aspartic acid protease (CASP8) using HepaRG (AID 2283480). The following applies: mRNA level, 48 h; actives raise or lower the signal. On the procedure:
LTEA_HepaRG is a cell based, multiplexed-readout assay that uses HepaRG, a human liver cell line, with measurements taken at 48 hours after chemical dosing on a 96-well plate.LTEA_HepaRG_CASP8 is one of 102 assay component(s) measured in the LTEA HepaRG cell culture assay. It is a marker of Cell proliferation, survival, death.Data from the assay component LTEA_HepaRG_CASP8 was analyzed into 1 endpoint. This assay endpoint, LTEA_HepaRG_CASP8, was analyzed with bidirectional fitting relative to DMSO as the negative control and baseline of activity. Using a type of inducible reporter, measures of mRNA induction for gain or loss-of-signal activity can be used to understand regulation of transcription factor activity. To generalize the intended target to other relatable targets, this assay endpoint is annotated to the protease intended target family, where the subfamily is cysteine protease.
A total of 1060 chemcials from the ToxCast library were tested in eight-point concentration-response experiments. Cell culture and cytotoxicity assays were conducted at Thermo Fisher Scientific's Custom Services facility (Madison, WI). A single lot of human HepaRG cells (Thermo Fisher Scientific, Frederick, MD) was used for the cell culture experiments. 96-well format collagen type I coated plates of human HepaRG cells were prepared using established methods. Briefly, cryopreserved HepaRG cells were thawed, plated at a density of approximately 100,000 cells/well in HepaRG Thaw, Plate, and General Purpose media (HPRG770, Thermo Fisher Scientific), and incubated for 48 hours. 0.5% DMSO was selected as vehicle control to balance the requisite need of DMSO in HepaRG cultures to maintain differentiation (for example, baseline metabolism, proportions of hepatocytes vs. cholangiocytes), while enabling further hepatic receptor pathway activation (for example, PXR and CAR) in response to chemical exposure. 48 hours after plating, the culture medium was replaced with HepaRG Serum-Free Incudtion Media. Cells were exposed to each test chemical in duplicate and maintained in CO2 incubators for another 48 hours. Chemical plates were thawed to room temperature and 200x concentrations of treatment groups were prepared. 8-point conentration-reponse curves were made with the highest exposure at 100 uM, followed by half-log dilutions, all in 0.5% DMSO. Each test plate contained variouse controls, induction positive controls (1mM phenobarbital), cytotoxicity positive controls ([…] aflatoxin B1), vehicle controls (0.5% DMSO), and total lysis controls (0.5% DMSO). Cell morphology images were taken using an Essen IncuCyte FLR automated microscope, with six 96-well plates imaged in about 24 minutes. Images were captured and exported and JPEG files. Spent culture media was transfered to black-well plates for the LDH assay, and remaining media was sorted at -80 C for later use. Cells were treated with RLT buffer and frozen until shipped for gene expression analysis. Total RNA was isolated from the cell suspension in 75 uL of Buffer RLT (Qiagen, Germantown, MD 20874) by Quintiles/Expression Analysis (Durham, NC) using a custom isolation procedure. Total RNA from each plate well was transferred to a preamplification plate. Fluidigm's 96.96 Dynamic ArrayTM (Fluidigm, Amsterdam, the Netherlands) technology was used for gene expression analyses by quantitative reverse transcription polymerase chain reaction (qRT-PCR, performed by Quintiles/Expression Analysis, Durham, NC)89. Standard TaqManTM Assays (Applied Biosystems/ThermoFisher Scientific, Foster City, CA) were used to assess the expression of 93 genes selected based on their selectivity and sensitivity to important hepatic receptors known to be modulated by environmental chemicals; importance in human hepatocyte functionality; and hepatotoxicity. […]
Consider `Oc1ccc2ccccc2c1N=Nc1ccccc1`, for which the call was inactive.
`C1CCC(SSC2CCCCC2)CC1`: the compound was classed as inactive.
Take `C=CCc1ccc(O)c(OC)c1`: the outcome was inactive.
Still for that read-out and setting: to `CCOc1ccc2c(c1)C(C)=CC(C)(C)N2` belongs “inactive”; to `CCCCCC(=O)O`, “inactive”; to `CCCCCCCC=O`, “inactive”.
With `CC1(C)CC(N=C=O)CC(C)(CN=C=O)C1` (stereo not given), the result was inactive.
For the compound `CC1=C(/C=C/C(C)=C/C=C/C(C)=C/CO)C(C)(C)CCC1`, the compound was classed as inactive.
For `CC=Cc1ccc(O)c(OC)c1`, the outcome was inactive.
Consider `Cc1cc(=O)[nH]c(=S)[nH]1`, for which the result was inactive.
With `Cc1cc(NC(=O)C(=O)O)cc(C)c1Oc1ccc(O)c2c1CCC2`, the outcome was inactive.
With `Cc1cccc([N+](=O)[O-])c1C`, the outcome was inactive.
`Cc1nc(-c2ccc3c(c2)CCN(CCC2CCC(NC(=O)/C=C/c4ccc(F)cc4)CC2)CC3)no1` (stereo not given): the call was inactive.
With `CC(=O)Oc1ccccc1C(=O)O`, the call was inactive.
With `O=C(O)CCCCC(=O)O`, the outcome was inactive.
Same read-out and setting: the entry for `O=C(N[C@@H](Cc1ccccc1)[C@@H](O)C(=O)N1C[C@@H](O)[C@@H](O)C1)c1cc2cc(Cl)ccc2[nH]1` is “inactive”.
What is called AC50 is the concentration giving half of the maximal activity seen. Regarding `CCCCC(CC)COC(=O)CC(C(=O)OCC(CC)CCCC)S(=O)(=O)O` (stereo not given), the AC50 was 81.6 µM (active).
Turning to `CCCCN(CCCC)CCCC`, the result was inactive.
In the case of `Cc1cccc(C)c1O`, the result was inactive.
Still for that read-out and setting: the entry for `CCCCCCCCCCCC(=O)OC` is “inactive”; for `NCC1(Cc2noc(=O)[nH]2)CCCCC1` it is “inactive”.
Take `COc1cc(S(=O)(=O)O)c(C)cc1N=Nc1c(O)ccc2cc(S(=O)(=O)O)ccc12`: the compound was classed as inactive.
With `CC(=O)OCCOCCOCCOC(C)=O`, the compound was called inactive.
The same measure, in the same setting: to `Cc1ccc2ncccc2c1` belongs “inactive”; to `Cc1ccc(Cl)cc1`, “inactive”.
With `FC(F)(F)C(F)(F)C(F)(F)C(F)(F)C(F)(F)C(F)(F)CCI`, the compound was called inactive.
Consider `Nc1ccc2c(c1)C(=O)c1ccccc1C2=O`, for which the result was inactive.
`COc1cc(-c2nc(NC(=O)c3cc4cc(C)cc(C)c4n3CC(=O)O)sc2CCC2CCCCC2)c(OC)cc1Cl`: the AC50 was 11 µM (active).
Consider `Cc1c(C(=O)O)c(O)cc2c1C(=O)c1c(O)c([C@@H]3O[C@H](CO)[C@@H](O)[C@H](O)[C@H]3O)c(O)c(O)c1C2=O`, for which the call was inactive.
As to `CCOC(=O)C(C)(C)Oc1ccc(Cl)cc1`, the outcome was inactive.
Same read-out and setting: the entry for `COCCOC[C@H](CC1(C(=O)NC2CCC(C(=O)O)CC2)CCCC1)C(=O)Oc1ccc2c(c1)CCC2` (stereo not given in full) is “inactive”; for `CNC(=O)[C@H]1O[C@@H](n2cnc3c(NCc4cc(Cl)ccc4OCc4cc(C)no4)ncnc32)[C@H](O)[C@@H]1N` it is “inactive”; for `Cc1ccc(C(C)C)c(O)c1` it is “inactive”.
Take `Cc1cccc(Nc2cc(Cl)nc(SCC(=O)O)n2)c1C`: the call was inactive.
`CCCCCCCCCCO`: the call was inactive.
`NS(=O)(=O)c1cc2c(cc1Cl)NCNS2(=O)=O`: the call was inactive.
`COCCOCCOC`: the AC50 was 1.57 µM (active).
For the compound `Cc1ccccc1Cl`, the call was inactive.
On the same count and under the same terms, to `C=CCOC(=O)c1ccccc1C(=O)OCC=C` belongs “inactive”; to `C[C@]12C=CC(=O)C=C1CC[C@@H]1[C@@H]2C(=O)C[C@@]2(C)[C@H]1CC[C@]2(O)C(=O)CO`, “inactive”.
